FBW7 act: human FBW7 E3 ligase activation, primary screen; 0.13% of 650,000 active; AID 1259310; AlphaScreen FBW7–phospho-cyclin E peptide binding, activator screen; Q969H0; normalized activity (activation), % at 26.1 µM; in the data active means normalized activity above about 1.9%;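 further: purified mutant Fbw7 with reduced substrate affinity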
MITF inh: human MITF inhibition, primary screen; inhibition, % at 2.6 µM; AlphaScreen MITF homodimerization, bead proximity signal; O75030; 0.91% of 650,000 active; in the data active means inhibition above about 50%
GPR151 ag: activators of human GPR151; Q8TDV0; PathHunter beta-arrestin GPR151 cells, luminescence; activation, % at 11.2 µM; 1% of 650,000 active; AID 1508602; in the data active means activation above about 4.9%
Target sequence (Q8TDV0 whole entry, looked up): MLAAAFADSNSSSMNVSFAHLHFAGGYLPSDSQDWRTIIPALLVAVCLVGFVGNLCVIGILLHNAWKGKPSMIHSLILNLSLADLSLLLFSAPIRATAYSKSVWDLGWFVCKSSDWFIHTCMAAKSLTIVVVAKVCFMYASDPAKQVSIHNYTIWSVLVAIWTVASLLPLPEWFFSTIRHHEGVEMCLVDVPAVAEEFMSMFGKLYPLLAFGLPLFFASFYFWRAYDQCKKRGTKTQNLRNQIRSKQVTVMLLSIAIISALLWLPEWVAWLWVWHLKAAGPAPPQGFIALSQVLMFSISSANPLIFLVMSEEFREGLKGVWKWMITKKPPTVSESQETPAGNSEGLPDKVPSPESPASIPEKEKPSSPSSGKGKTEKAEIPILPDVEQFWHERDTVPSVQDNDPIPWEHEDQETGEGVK
TEAD-YAP inh: TEAD-YAP interaction inhibition; inhibition, % at 9.12 µM; HEK-TIYL cells, TEAD-Gal4/YAP UAS-luciferase luminescence; AID 1259422; 1.4% of 640,000 active; in the data active means inhibition above about 32%
GPR151 confirm: confirmation of human GPR151 activators; shares compounds with GPR151 ag; GPR151 PathHunter beta-arrestin cells, luminescence, 90 min; % of EA-reagent control over plate median; activation, % at 11.2 µM; 6,700 tested, under 10 active; AID 1508609;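 active means mean percent activation across replicates above the confirmation screen cutoff of 4.91%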
GPR119 ag: activates human GPR119 in a GPR151 counter-screen; shares compounds with GPR151 ag; GPR119 PathHunter beta-arrestin cells, luminescence, 90 min; 0 = compound-well median, 100 = enzyme-acceptor control; activation, % at 11.2 µM; 0.3% of 6,700 active; AID 1508611;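 active means mean percent activation in the counterscreen above 29.09%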;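 further: counterscreen on off-target GPR119 to flag nonselective hits from the GPR151 activator screen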
Large screens that a line does not name were inactive (follow-up assays come after a bar, where shown); ! = repeats disagree. Most compounds without a hit are left out; they make up all but 3.5% or so of the library.

CCN1CCN(Cc2ccc(OC)cc2)CC1	none
NP(=O)(Oc1ccc(Cl)cc1)Oc1ccc(Cl)cc1	GPR151 ag 6.3 | GPR151 confirm inactive | GPR119 ag inactive
COc1ccc(OC)c(N2Cc3ccccc3C2=N)c1	GPR151 ag 5.9 | GPR151 confirm inactive | GPR119 ag inactive
O=C1C=C2C=C[C@H]3C[C@]2(O1)[C@@H]1CCCCN13	GPR151 ag 9.6! | GPR151 confirm inactive | GPR119 ag inactive
COc1ccc(F)cc1C(=O)C1CCCN(Cc2ccc(O)cc2)C1 (stereo not drawn)	none
O=c1c2ccccc2nc(/C=C/c2ccc3c(c2)OCO3)n1-c1ccccc1O	GPR151 ag 8.9 | GPR151 confirm inactive | GPR119 ag inactive
COc1ccc(CN2CCN(CC(C)C)C(CCO)C2)cc1 (stereo not drawn)	none
CN1CCN(C(=O)C(O)(c2ccccc2)c2ccccc2)CC1	GPR151 ag 11 | GPR151 confirm inactive | GPR119 ag inactive
CN1CCN(c2ccc(/C=C(\C#N)C(N)=O)cc2[N+](=O)[O-])CC1	GPR151 ag 17 | GPR151 confirm inactive | GPR119 ag inactive
COc1ccc2[nH]cc(CN(C)C)c2c1	none
CN1C2CCC1CC(OC(=O)C(c1ccccc1)c1ccccc1)C2 (stereo not drawn)	GPR151 ag 5.1 | GPR151 confirm inactive | GPR119 ag inactive
Cc1cc(C(=O)C(C)(C)NO)ccc1Cl	none
O=C(c1ccoc1)N1CCC2(CC1)OCc1ccccc1O2	none
CC(=O)c1ccc(N2CCN(Cc3ccc(F)c(F)c3)CC2)cc1	none
CCN1CCN(Cc2ccc([N+](=O)[O-])cc2)CC1	GPR151 ag 10 | GPR151 confirm inactive | GPR119 ag inactive
C=CCc1cc(OC)c2c(c1OC)OCO2	GPR151 ag 11 | GPR151 confirm inactive | GPR119 ag inactive
CCCCCCOc1ccc(CN2CCN(CCO)CC2)cc1	GPR151 ag 5.9 | GPR151 confirm inactive | GPR119 ag inactive
CCOc1ccc(C2SCC(=O)Nc3c2c(=O)[nH]n3C(CC)CC)cc1 (stereo not drawn)	GPR151 ag 7.1 | GPR151 confirm inactive | GPR119 ag inactive
CS(=O)(=O)c1ccc(N2CCNCC2)c(F)c1	GPR151 ag 4.9 | GPR151 confirm inactive | GPR119 ag inactive
CC1(C)C(c2ccccc2)=[N+]([O-])C(c2cccnc2)N1O (stereo not drawn)	GPR151 ag 6.2 | GPR151 confirm inactive | GPR119 ag inactive
COc1ccc(Cc2nccc3cc(OC)c(OC)cc23)cc1OC	GPR151 ag 5.8! | GPR151 confirm inactive | GPR119 ag inactive
C[C@]12CC[C@H](O)C[C@H]1CC[C@@H]1[C@@H]2C[C@@H](O)[C@]2(C)[C@@H](C3=CC(=O)OC3)CC[C@]12O	GPR151 ag 5.7!, TEAD-YAP inh 98 | GPR151 confirm inactive | GPR119 ag 109
Clc1cccc(CN2CCN(Cc3cccc(Br)c3)CC2)c1	none
O=C(Cc1ccsc1)N1CCCC(N2CCOCC2)C1 (stereo not drawn)	GPR151 ag 5.8 | GPR151 confirm inactive | GPR119 ag inactive
O=c1c2cc(Cl)cc(Cl)c2nc(CN2CCOCC2)n1-c1ccccc1F	GPR151 ag 17 | GPR151 confirm inactive | GPR119 ag inactive
Cc1ccc2oc(=O)c3cc(C(=O)N4CCC5(CC4)OCCO5)sc3c2c1	none
COc1cccc(CCNCc2ccccc2[N+](=O)[O-])c1	none
CCCCOC(=O)c1ccccc1C(=O)OCCCC	GPR151 ag 5.9! | GPR151 confirm inactive | GPR119 ag inactive
Cc1ccc(NC(=O)c2cc([N+](=O)[O-])ccc2N2CCNCC2)cc1	none
CN1CCN(Cc2ccccc2Br)CC1	GPR151 ag 5.1 | GPR151 confirm inactive | GPR119 ag inactive
O=c1c2ccccc2nc(/C=C/c2ccco2)n1-c1ccc(O)cc1	GPR151 ag 5.1 | GPR151 confirm inactive | GPR119 ag inactive
COc1cccc(CCNCc2cc(OC)c(OC)cc2[N+](=O)[O-])c1	GPR151 ag 8.4 | GPR151 confirm inactive | GPR119 ag inactive
COc1ccccc1N1CCN(Cc2ccccc2C)CC1	none
COc1ccc(CCNCc2cc(OC)c(OC)c(OC)c2)cc1OC	none
COc1ccccc1-n1c(/C=C\c2ccccc2[N+](=O)[O-])nc2ccccc2c1=O	none
COc1ccc(CN2CCN(Cc3ccc(Br)cc3)CC2)cc1Br	none
CN1CCN(Cc2ccc(F)cc2F)CC1	none
O=C(CCCN1CCC2(CC1)C(=O)N(Cc1cccc(F)c1)CN2c1ccccc1)c1ccc(F)cc1	GPR151 ag 6.7 (no result: TEAD-YAP inh) | GPR151 confirm inactive | GPR119 ag inactive
CCC(=O)NC(Oc1ccc(C=O)cc1)C(Cl)(Cl)Cl (stereo not drawn)	none
O=[N+]([O-])c1ccc(CC2=NCCN2)cc1	none
NC1=Nc2ccccc2Sc2ccccc21	GPR151 ag 5.3 | GPR151 confirm inactive | GPR119 ag inactive
O=C(NC(OCC(F)(F)C(F)F)C(Cl)(Cl)Cl)c1ccccc1 (stereo not drawn)	none
CCOC(=O)c1c(CN2CCCCC2)n(Cc2ccccc2)c2cc(Br)c(O)cc12	GPR151 ag 5.0 | GPR151 confirm inactive | GPR119 ag inactive
CCOC(=O)C1=C(C)OC(N)=C(C(=O)OCC)C12C(=O)N(CC(N)=O)c1ccccc12 (stereo not drawn)	GPR151 ag 9.6 | GPR151 confirm inactive | GPR119 ag inactive
N#CC1=C(N)Oc2c(c(=O)oc3ccccc23)C1c1ccc(OCc2ccccc2)cc1 (stereo not drawn)	none
CC(C)CN1CCN(Cc2cc(F)ccc2F)CC1CCO (stereo not drawn)	none
NC(=O)OCCCc1ccccc1	none
O=C(N/N=C1/CN2CCC1CC2)c1ccc(O)cc1	none
COc1ccccc1CN1CCN(Cc2ccccc2F)CC1	none
CCN1CCN(Cc2ccc(Cl)c(Cl)c2)CC1	none
Brc1ccccc1CN1CCOCC1	none
COc1ccc(F)cc1C(=O)C1CCCN(CCO)C1 (stereo not drawn)	GPR151 ag 8.3 | GPR151 confirm inactive | GPR119 ag inactive
COc1ccc2[nH]c3c(c2c1)CCN=C3C	GPR151 ag 5.6 (no result: TEAD-YAP inh) | GPR151 confirm inactive | GPR119 ag inactive
Cc1c(Cl)cccc1NC(=O)C(Cl)(Cl)Cl	none
CC(=O)OCC(=O)[C@H]1CC[C@H]2[C@@H]3CC[C@H]4C[C@H](O)CC[C@]4(C)[C@H]3C(=O)C[C@]12C	GPR151 ag 6.2 (no result: TEAD-YAP inh) | GPR151 confirm inactive | GPR119 ag inactive
COc1cccc(CN2CCN(C)CC2)c1OC	none
Nc1nc2cc([N+](=O)[O-])c([N+](=O)[O-])cc2[nH]1	none
CSC1=NP(=S)(SC)Nc2c1c(C)nn2-c1ccccc1 (stereo not drawn)	none

Bioassay records deposited in PubChem by The Scripps Research Institute Molecular Screening Center.
